# Laboratory results taken from PubChem BioAssay (NCI).
# This is part of a sample that, as a whole, favours compounds with a hit. Of some 83,000 tested, about 20% had one in any assay.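 Testing used 96-well plates and a 48-hour single-concentration exposure. Example: -40 means 40% of the starting cells died.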 Values without a mark were called inactive. How the source made its calls: active means growth percent below 10; inactive means the rest.
# Tested on: HL-60(TB) leukemia
# Assay: NCI-60 one-dose screen, 48 h (100 = growth as untreated, 0 = no growth, -100 = all killed)
# Settings: 10 µM unless noted
row,Compound,growth
1,O=c1c(-c2nc3ccccc3[nH]2)cc2ccccc2n1Cc1cn(Cc2ccccc2Cl)nn1,67.4%
2,COc1ccc(NC2=C(Br)C(=O)C(C)=C(C)C2=O)cc1,11.7%
3,C/C(=N\NC(=O)c1ccccc1N)c1ccccc1O,40.8%
